Results taken from PubChem BioAssay AID1850 (Southern Research Specialized Biocontainment Screening …, 2009).
Screen size: about 310,000 compounds; about 1,000 (0.32%) were called active. How the calls were made is not given here. Only a sample is shown. Potency and affinity values are given separately.

assay: PhoP regulon inhibitors, Salmonella typhi PhoP promoter GFP reporter, confirmatory (AID 1850); conditions: fluorescence, 4 h, at 50 µM, stronger effect = higher value;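 further: 0% = induced wells with vehicle and 100% = uninduced wells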

Compound	inhibition
COC(=O)C1=C(C)N(CC2CC2)C(=NCCN2CCOCC2)N[C@H]1c1ccccc1	-21.7% (inactive)
COc1cc(/C=N/NC(=O)c2ccncc2)ccc1OCC(=O)Nc1ccc(C)c(C)c1	8.17% (inactive)
Cc1ccc(OCC(O)CNCc2ccc(F)cc2)cc1 (centres undefined)	-1.28% (inactive)
COc1ccc(C(OCC(O)CNCCc2ccccc2)c2ccc(OC)cc2)cc1 (centres undefined)	-15.4% (inactive)
Cc1ccc(C(OCC(O)CNC(C)c2ccccc2)c2ccccc2)cc1 (centres undefined)	-20.1% (inactive)
COc1ccccc1COCC(O)CNCCc1ccc(C(F)(F)F)cc1 (centres undefined)	5.56% (inactive)
COc1ccc2cc(CN(Cc3cccnc3)Cc3nnnn3Cc3ccccc3)c(=O)[nH]c2c1	-1.66% (inactive)
CCOC(=O)CSc1c(-c2ccc(Cl)cc2)[nH]c2ccccc12	-5.57% (inactive)
CC1(C)CC(=O)C=C(Nc2ccc(C(=O)O)c(O)c2)C1	-4.27% (inactive)
N#C/C(=C\c1cn(CCOc2ccccc2)c2ccccc12)C(=O)NCc1cccs1	-5.68% (inactive)
COc1ccnc(Oc2ccc(C)cc2)c1C#N	5.63% (inactive)
Cc1ccc(C)c(SCC(=O)NCC(c2ccco2)N2CCCCC2)c1 (centres undefined)	19.8% (inactive)
COc1ccc(NS(=O)(=O)c2cccc(C(=O)NNC(=O)c3cncc(Br)c3)c2)cc1	11.8% (inactive)
COc1ccccc1N1CCN(C(=O)/C=C/c2cccs2)CC1	-0.34% (inactive)
Cc1cc(NS(=O)(=O)c2ccc(NC(=O)Nc3cccc(C(F)(F)F)c3)cc2)no1	-2.04% (inactive)
Cc1cc(NS(=O)(=O)c2ccc(NC(=O)Nc3ccccc3)cc2)no1	-1.36% (inactive)
CCN1c2ccccc2NC2C1C(C(C)=O)C(=O)N2c1ccc(Cl)cc1 (centres undefined)	-5.05% (inactive)
CCCN1C(=O)c2ccccc2NC1c1cc(OC)c(OC)c(OC)c1 (centres undefined)	4.01% (inactive)
COc1ccc(-c2[nH]ncc2-c2nc(C)cs2)c(O)c1	-0.79% (inactive)
Cc1ccc(OCC(O)Cn2c(=N)n(Cc3ccccc3)c3ccccc32)cc1 (centres undefined)	-18.7% (inactive)
N=c1n(Cc2ccccc2)c2ccccc2n1CC(O)COc1ccccc1 (centres undefined)	-2.26% (inactive)

Compound	inhibition
COc1ccc(OCC(O)Cn2c(=N)n(Cc3ccccc3)c3ccccc32)cc1 (centres undefined)	10.7% (inactive)
Cc1cccc(OCC(O)Cn2c(=N)n(Cc3ccccc3)c3ccccc32)c1 (centres undefined)	-11.7% (inactive)
Cc1ccn2cc(-c3cccc(NS(C)(=O)=O)c3)nc2c1	-0.47% (inactive)
CN(C)c1cccc(C(=O)OCC(=O)Nc2ccccc2-c2ccccc2)c1	-5.83% (inactive)
Cc1ccc(OCCNC(=O)CCC(=O)N2CCOCC2)cc1	1.97% (inactive)
CNCc1c(OCc2ccccc2)ccc2ccccc12	15.5% (inactive)
CNCc1c(OCc2ccc(F)cc2)ccc2ccccc12	20.5% (inactive)
Cc1cc(C)c2nc(C)cc(Nc3ccc(C(=O)NCCO)cc3)c2c1	1.42% (inactive)
COc1ccc2oc(C(=O)OCC(=O)N3CC(C)OC(C)C3)c(C)c2c1 (centres undefined)	1.14% (inactive)
Cc1ccc(NC2=CC(=O)C(=O)c3ccccc32)cc1	5.69% (inactive)
CCOC(=O)c1ccc(NC2=CC(=O)C(=O)c3ccccc32)cc1	0.12% (inactive)
O=C1C=C(Nc2ccccc2C(=O)O)c2ccccc2C1=O	8.73% (inactive)
O=C1C=C(Nc2cccc3cccnc23)c2ccccc2C1=O	1.58% (inactive)
CS(=O)(=O)N(CC(=O)N1CCC(C(N)=O)CC1)C1CCCCC1	-1.33% (inactive)
CCOC(=O)Cc1csc(NC(=O)c2ccc3ncsc3c2)n1	-6% (inactive)
COc1ccc(-n2nc(C(=O)NCC(=O)NCc3ccccc3OC)c3ccccc3c2=O)cc1	8.47% (inactive)
c1ccc(CN2CCN(c3nc(N4CCOCC4)c4ccccc4n3)CC2)cc1	-3.61% (inactive)
OCCN1CCN(c2nc(NCc3ccco3)c3ccccc3n2)CC1	3.47% (inactive)
OCCNc1nc(N2CCN(Cc3ccccc3)CC2)nc2ccccc12	1.64% (inactive)
c1ccc(N2CCN(c3nc(NCc4ccco4)c4ccccc4n3)CC2)cc1	13.6% (inactive)
O=C(NC(=S)N1CCN(c2ccc([N+](=O)[O-])cc2)CC1)c1ccco1	-9.69% (inactive)

Compound	inhibition
CCC1(c2ccccc2)NC(=O)N(CC(=O)Nc2nnc(C3CC3)s2)C1=O (centres undefined)	-9.36% (inactive)
COc1ccc(OC)c2[nH]c(=O)c(CCNS(=O)(=O)c3ccc(C)cc3)cc12	7.93% (inactive)
C#CCOCCOCCOCCNc1nc(N2CCN(C(=O)[C@H]([C@@H](C)CC)n3cc([C@@H](N)CC(C)C)nn3)CC2)nc(N2CCN(C(=O)[C@H](Cc3cc4ccccc4[nH]3)n3cc([C@@H](N)Cc4ccc(O)cc4)nn3)CC2)n1	-29.1% (inactive)
C#CCOCCOCCOCCNc1nc(N2CCN(C(=O)C(Cc3ccc(O)cc3)n3cc(C(N)CC(C)C)nn3)CC2)nc(N2CCN(C(=O)C(Cc3cc4ccccc4[nH]3)n3cc(C(N)C(C)CC)nn3)CC2)n1 (centres undefined)	18.1% (inactive)
C#CCOCCOCCOCCNc1nc(N2CCN(C(=O)C(CCC(=O)O)n3cc(C(N)CC(C)C)nn3)CC2)nc(N2CCN(C(=O)C(Cc3cc4ccccc4[nH]3)n3cc(C(N)Cc4ccc(O)cc4)nn3)CC2)n1 (centres undefined)	-1.42% (inactive)
C#CCOCCOCCOCCNc1nc(N2CCN(C(=O)[C@H]([C@@H](C)CC)n3cc([C@@H](N)Cc4ccc(O)cc4)nn3)CC2)nc(N2CCN(C(=O)[C@H](Cc3cc4ccccc4[nH]3)n3cc([C@@H](N)C(C)CC)nn3)CC2)n1 (some centres undefined)	17.7% (inactive)
C#CCOCCOCCOCCNc1nc(N2CCN(C(=O)[C@H](CCC(=O)O)n3cc(C(N)Cc4ccc(O)cc4)nn3)CC2)nc(N2CCN(C(=O)[C@H](Cc3cc4ccccc4[nH]3)n3cc(C(N)CC(C)C)nn3)CC2)n1 (some centres undefined)	5.34% (inactive)
C#CCOCCOCCOCCNc1nc(N2CCN(C(=O)[C@H](Cc3ccc(O)cc3)n3cc([C@@H](N)C(C)CC)nn3)CC2)nc(N2CCN(C(=O)[C@H](Cc3cc4ccccc4[nH]3)n3cc([C@@H](N)CC(C)C)nn3)CC2)n1 (some centres undefined)	11% (inactive)
CCc1ccccc1NNC(=O)c1cc(C)on1	-26.6% (inactive)
Cc1cc(OCC(=O)N2CCC(C(=O)O)(c3ccccc3)CC2)c2c(C)c(C)c(=O)oc2c1	1.07% (inactive)
O=C(Cn1cnc2c(oc3ccccc32)c1=O)N1CCCc2ccccc21	1.66% (inactive)
Cc1cc(NC(=O)c2cccc(S(=O)(=O)N3CC(c4ccccc4)CC3=O)c2)no1 (centres undefined)	-38.2% (inactive)
O=C1CC(C(=O)Nc2ccccc2)S/C(=N\NC(=O)c2ccccc2Cl)N1 (centres undefined)	21.9% (inactive)
O=C(O)c1cc(C(F)(F)F)nc2c(C(F)(F)F)cccc12	-2.04% (inactive)
OC(c1cc(C(F)(F)F)nc2c(Cl)cc(Cl)cc12)C1CCCCN1 (centres undefined)	0.54% (inactive)
OC(c1cc(-c2ccc(C(F)(F)F)cc2)nc(C(F)(F)F)c1)C1CCCCN1 (centres undefined)	-0.73% (inactive)
COc1ccc(OC)c(C(O)C2CCCCN2)c1 (centres undefined)	-3.76% (inactive)
COc1ccc(C2Cc3ccccc3C(=O)O2)cc1 (centres undefined)	7.74% (inactive)
CSCCC(NC(N)=O)C(=O)NCc1cccc(Cl)c1 (centres undefined)	3.4% (inactive)
CN(C(=O)c1ccco1)c1nc(-c2ccccc2)cs1	-0.59% (inactive)
CN(C)C(=O)c1cn(-c2ccccc2)nc1-c1cc2ccccc2oc1=O	-9.39% (inactive)

Compound	inhibition
Clc1ccc(/C=C/c2nc3ccccc3[nH]2)c(Cl)c1	7.7% (inactive)
CSC1=NC(C)(C)C=C(/C=C/c2ccc(Cl)cc2Cl)N1	4.11% (inactive)
CC(c1ccccc1)N1CC(C(=O)NC2CCCC2)CC1=O (centres undefined)	-13.4% (inactive)
CCOC(=O)CC1(NC(=O)C2CCC(=O)N(Cc3ccccc3F)C2)CCCCC1 (centres undefined)	-14.3% (inactive)
CN(C)CCCN(C(=O)c1ccco1)c1nc2c(F)cc(F)cc2s1	1.38% (inactive)
CCn1cc(C(=O)O)c(=O)c2cc(F)c(N3CCN(C(=S)NC(=O)c4ccccc4Cl)CC3)cc21	11.6% (inactive)
CCn1cc(C(=O)O)c(=O)c2cc(F)c(N3CCN(C(=S)NC(=O)c4ccccc4Br)CC3)cc21	-18.1% (inactive)
Cc1cc(S(=O)(=O)Nc2ccc(C(=O)N3CCN(c4ccccc4O)CC3)cc2)ccc1F	-8.67% (inactive)
COc1ccc(Cn2cc(F)c(=O)n(C)c2=O)cc1[N+](=O)[O-]	4.35% (inactive)
Cc1ccc(S(=O)(=O)N2CCCC(C(=O)NCC3COCCO3)C2)cc1 (centres undefined)	-3.93% (inactive)
O=C(N/N=C/c1cccc([N+](=O)[O-])c1)C1COc2ccccc2O1 (centres undefined)	-0.57% (inactive)
O=C(N/N=C\c1ccc(-c2ccccc2[N+](=O)[O-])o1)C1COc2ccccc2O1 (centres undefined)	6.46% (inactive)
COc1cc([N+](=O)[O-])cc(/C=N\NC(=O)C2COc3ccccc3O2)c1O (centres undefined)	16.3% (inactive)
O=C(N/N=C\c1ccc(O)c([N+](=O)[O-])c1)C1COc2ccccc2O1 (centres undefined)	1.19% (inactive)
CCOC(=O)C1(Cc2ccccc2C(F)(F)F)CCN(Cc2ccon2)CC1	-14.2% (inactive)
O=C(Cn1cnc(S(=O)(=O)N2CCCC2)c1)Nc1cccc(Br)c1	-2.76% (inactive)
O=C(Nn1cnnc1)c1ccccc1-c1ccccc1	9.02% (inactive)
COc1cccc(-c2ccc3nnc(SCC(=O)N4CCCC4)n3n2)c1	1.13% (inactive)
CCN1C(=O)NC(c2ccc(Cl)cc2)C2=C1CCCC2=O (centres undefined)	-16.4% (inactive)
O=C(CN1CCCC1)N1CCCC(c2ccc(F)cc2)c2ccc(F)cc21 (centres undefined)	-12.7% (inactive)
OCCN1CCN(CC(O)COC(c2ccc(F)cc2)c2ccc(F)cc2)CC1 (centres undefined)	-5.69% (inactive)
